Experimental data: PubChem BioAssay (NCI)
The panel holds about 79,000 compounds, 15% with a hit somewhere; the sample as a whole holds those more often. The source made the active and inactive calls. Cut-off read from the data, not from the text of the source: active = growth inhibition above about 70%; inactive = the rest.

Tests used:
[1] = NCI Yeast Anticancer Drug Screen. Data for the rad50 strain (AID 155);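 note: 0% = growth of vehicle-only cultures of the same strain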; conditions: S. cerevisiae rad50 strain growth inhibition; at 50.0 µM; active compounds read high
Method in brief: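 Compounds were tested on a yeast strain with an engineered DNA damage repair alteration; the reported value is growth inhibition normalised to vehicle treatment.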

[2] = NCI Yeast Anticancer Drug Screen. Data for the mec2-1 strain (AID 157); conditions: S. cerevisiae mec2-1 strain, at 50.0 µM, active compounds read high
Method in brief: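 Cells of the genetically defined mec2-1 yeast strain are incubated with test compound. Inhibition of growth is calculated against vehicle-treated controls.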

[3] = NCI Yeast Anticancer Drug Screen. Data for the sgs1 mgt1 strain (AID 161);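 note: 0% = growth of cultures given vehicle only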; conditions: S. cerevisiae sgs1 mgt1 strain, at 50.0 µM, active compounds read high
Method in brief: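 Read-out: growth inhibition vs vehicle controls. Cells: mutant yeast strain deficient in DNA damage repair.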

[4] = NCI Yeast Anticancer Drug Screen. Data for the cln2 rad14 strain (AID 165);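 note: 0% = growth equal to vehicle treated cultures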; conditions: S. cerevisiae cln2 rad14 strain, at 50.0 µM, active compounds read high
Method in brief: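 The screen exposed genetically defined yeast (cln2 rad14) to test compounds and scored growth inhibition relative to vehicle-treated controls.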

[5] = NCI Yeast Anticancer Drug Screen. Data for the bub3 strain (AID 167); conditions: S. cerevisiae bub3 mutant strain, at 50.0 µM, active compounds read high
Method in brief: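 Growth of a checkpoint-deficient yeast mutant is measured after compound exposure. Values represent inhibition relative to vehicle.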

[6] = NCI Yeast Anticancer Drug Screen. Data for the mlh1 rad18 strain (AID 175); conditions: S. cerevisiae mlh1 rad18 strain growth inhibition; at 50.0 µM; active compounds read high
Method in brief: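 Compound-treated yeast growth, normalised to vehicle controls. Strain bears defined DNA repair mutations.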

Measured: growth inhibition

Cc1cc(-c2cc(C)on2)no1
inactive: [1] -44.7% | [2] -2.75% | [3] -15.9% | [4] -30.1% | [5] -6.15% | [6] -3.25%

O=C1C=C(c2ccccc2)C(c2ccccc2)=C1
inactive: [1] 23.6% | [2] 2.8% | [3] -5.2% | [4] 30.1% | [5] -5.6% | [6] 11.1%

O=NC1C(Cl)C2CC1C1C(Cl)C(Cl)CC21 (stereo unspecified)
inactive: [1] 35% | [2] 14.7% | [3] 52.9% | [4] 40.4% | [5] 27.4% | [6] 33.1%

C=C1C(=O)OC2C1C(OC(=O)/C(C)=C/C)CC(O)(CCl)C1C(O)C=C(C)C21O (stereo unspecified)
inactive: [1] 33.5% | [2] 14.6% | [3] 21.6% | [4] 20.8% | [5] 10.1% | [6] -51.1%

CC(C)CCCC(C)C1CCC2(C)C3CCC4C(C)(C)C(OCC(C)(C)C)CCC4(C)C3CCC12C (stereo unspecified)
inactive: [1] 34% | [2] -5.5% | [3] 4.7% | [4] 7.3% | [5] -0.15% | [6] -5.4%

CCN(CC)CCNc1ccc2ncn3c4ccc(OC)cc4c(=O)c1c23
inactive: [1] 4.35% | [2] -1.9% | [3] -34.9% | [4] 18.6% | [5] 20.9% | [6] 34.2%

Clc1c(-c2ccccc2)oc2nc3ccccc3nc12
inactive: [1] 13.9% | [2] 6.85% | [3] 13.6% | [4] 21.6% | [5] -1.55% | [6] 26.2%

Cc1c(Cl)cccc1NC(=O)Nc1ccc(S(N)(=O)=O)cc1
inactive: [1] 0.7% | [2] 29.4% | [3] 39.4% | [4] 1.4% | [5] 21.8% | [6] 19.1%

CCCCCCCCCCCCCCNC(=O)CCl
inactive: [1] 14.8% | [2] -17.5% | [3] -5.8% | [4] -8.5% | [5] -9.25% | [6] -16.2%

O=C1C=C(Nc2nc(O)cc(=O)[nH]2)c2ccccc2C1=O
inactive: [1] 0.75% | [2] 2.2% | [3] 1.15% | [4] -38.5% | [5] -0.4% | [6] 13.5%

Fc1ccc(Nc2cc(F)cc(F)c2)cc1
inactive: [1] 22.7% | [2] 8.45% | [3] 17.4% | [4] 3.2% | [5] 10.6% | [6] 11.1%

CCCCCC(CN(C)C)C(=O)CC(SCC)c1ccc(Cl)c(Cl)c1 (stereo unspecified)
active: [1] 99.5% | [2] 99.5% | [3] 99.5% | [4] 99.5% | [5] 99.2% | [6] 99.3%

CCC(C)C(=O)OC1C(=O)OC2CC3C(C)=CC(=O)C(O)C3(C)C3C4(O)OCC23C1C(C)C4O (stereo unspecified)
active: [1] 90.3% | [2] 93% | [3] 90% | [4] 91.3% | [5] 90.6% | [6] 92.1%

O=[N+]([O-])c1ccc(NN=C2CN3CCN(C2)c2ccccc23)c([N+](=O)[O-])c1
inactive: [1] 35.4% | [2] 20.1% | [3] 59.8% | [4] 40.8% | [5] 40.6% | [6] 35.1%

CCCn1c(C)nc2cc(C)cc(N)c21
inactive: [1] 19.2% | [2] 20.4% | [3] 11% | [4] -17.4% | [5] -1.15% | [6] 1.7%

CCc1cccc(CC)c1NC(=O)CC1SC(N)=NC1=O (stereo unspecified)
inactive: [1] -4.45% | [2] -19.2% | [3] -1.95% | [4] 9.8% | [5] 15.7% | [6] -24.9%

CC(=O)NCCOC(=O)c1ccccc1
inactive: [1] 34.5% | [2] 4.75% | [3] 16.4% | [4] -17.9% | [5] 4.05% | [6] 5.9%

CNC(CC(=O)O)C(=O)O (stereo unspecified)
inactive: [1] -0.4% | [2] -3.95% | [3] -14.6% | [4] -15.1% | [5] 2.5% | [6] -3.05%

Cc1onc(-c2ccccc2Cl)c1C(=O)NCC(=O)O
inactive: [1] -5.55% | [2] 2.6% | [3] -3.5% | [4] 3.5% | [5] 12.7% | [6] -0.15%

CCCC(C)NC(=O)c1ccc(Cl)c(Cl)c1 (stereo unspecified)
inactive: [1] 0.25% | [2] 4.9% | [3] 13.1% | [4] 8.3% | [5] 9.15% | [6] 24.6%

NC(Cc1c[nH]c2ccc(Br)cc12)C(=O)O (stereo unspecified)
inactive: [1] -29.4% | [2] -26.7% | [3] -17.9% | [4] 5.4% | [5] -29.8% | [6] -38.1%
